PubChem BioAssay (Tox21)
Inconclusive results are not listed. Calls of active or inactive are those of the source. The call rests on the fitted dose curve; in most records, active means well fitted curve in the direction sought with a large enough effect in the repeat runs; inconclusive means weak or mixed curves; inactive means no such curve, though single readings can be large; an effect the other way counts as inactive or inconclusive.

Key:
[1] = A CellTox Green Cytotoxicity Assay to monitor cytotoxicity in HEK293 cells - 40 hour (AID 1224871); further: nearly all actives have a fitted effect of over 45% in size; further: potency means the concentration at half of the fitted maximal effect
In short: (§1)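 Homogeneous no-lysis format: HEK293 cell suspension mixed with CellTox Green reagent, seeded, incubated 5 h at 37 C/5% CO2, then dosed by pintool with compound in DMSO.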

[2] = qHTS RealTime-Glo MT Cell Viability Assay in HEK293 cells - 16 hour (AID 1224872); further: nearly all actives have a fitted effect of over 50% in size; further: potency means the concentration at half of the fitted maximal effect
In short: (§2)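 Assay medium contained NanoLuc luciferase plus cell-permeant prosubstrate, added with HEK293 cells at 600 cells/well. After 5 h at 37 C/5% CO2 compounds were added; plates stayed at 37 C for 40 h with serial luminescence reads.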

[3] = qHTS RealTime-Glo MT Cell Viability Assay in HepG2 cells - 8 hour (AID 1224873); further: nearly all actives have a fitted effect of over 55% in size
In short: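 HepG2 cells mixed with RealTime-Glo MT reagents (NanoLuc plus cell-permeant prosubstrate) were seeded at 600 cells/well, incubated 5 h at 37 C/5% CO2, then pinned with compounds in DMSO; nonlytic luminescence tracked viability during 40 h treatment.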

[4] = qHTS RealTime-Glo MT Cell Viability Assay in HEK293 cells - 40 hour (AID 1224874); settings: RealTime-Glo luminescence; max response: active compounds read low; further: nearly all actives have a fitted effect of over 50% in size; further: potency means the concentration at half of the fitted maximal effect
In short: (§3)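 Measured as luminescence from the same continuously cultured HEK293 wells at successive time points (0, 8, 16, 24, 32, 40 h) after compound addition. Reagent present from seeding; dosing at 5 h; incubation 37 C.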

[5] = A CellTox Green Cytotoxicity Assay to monitor cytotoxicity in HEK293 cells - 24 hour (AID 1224875); further: series mostly up to about 77 µM; nearly all actives have a fitted effect of over 45% in size
In short: as §1

[6] = A CellTox Green Cytotoxicity Assay to monitor cytotoxicity in HepG2 cells - 16 hour (AID 1224876); further: nearly all actives have a fitted effect of over 45% in size
In short: (§4)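 Fluorescent DNA-binding dye, 600 HepG2 cells/well, 5 h preincubation then compound in DMSO; same plates read at 0–40 h, 37 C.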

[7] = qHTS RealTime-Glo MT Cell Viability Assay in HepG2 cells - 32 hour (AID 1224877); further: nearly all actives have a fitted effect of over 55% in size; further: potency means the concentration at half of the fitted maximal effect
In short: (§5)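 qHTS, HepG2, 600 cells/well, RealTime-Glo (NanoLuc + prosubstrate) added with cells; 5 h preincubation; DMSO compound addition; 37 C; luminescence at 0/8/16/24/32/40 h.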

[8] = A CellTox Green Cytotoxicity Assay to monitor cytotoxicity in HepG2 cells - 24 hour (AID 1224878); further: nearly all actives have a fitted effect of over 45% in size
In short: as §4

[9] = A CellTox Green Cytotoxicity Assay to monitor cytotoxicity in HepG2 cells - 40 hour (AID 1224879); further: nearly all actives have a fitted effect of over 40% in size
In short: as §4

[10] = qHTS RealTime-Glo MT Cell Viability Assay in HEK293 cells - 0 hour (AID 1224880)
In short: as §3

[11] = A CellTox Green Cytotoxicity Assay to monitor cytotoxicity in HEK293 cells - 32 hour (AID 1224881); further: nearly all actives have a fitted effect of over 40% in size
In short: as §1

[12] = A CellTox Green Cytotoxicity Assay to monitor cytotoxicity in HepG2 cells - 0 hour (AID 1224882); further: nearly all actives have a fitted effect of over 35% in size
In short: as §4

[13] = A CellTox Green Cytotoxicity Assay to monitor cytotoxicity in HEK293 cells - 8 hour (AID 1224884); further: nearly all actives have a fitted effect of over 35% in size
In short: as §1

[14] = qHTS RealTime-Glo MT Cell Viability Assay in HepG2 cells - 16 hour (AID 1224885); further: nearly all actives have a fitted effect of over 50% in size
In short: as §5

[15] = qHTS RealTime-Glo MT Cell Viability Assay in HEK293 cells - 24 hour (AID 1224886); further: nearly all actives have a fitted effect of over 50% in size; further: potency means the concentration at half of the fitted maximal effect
In short: as §2

[16] = qHTS RealTime-Glo MT Cell Viability Assay in HEK293 cells - 8 hour (AID 1224887)
In short: as §3

[17] = A CellTox Green Cytotoxicity Assay to monitor cytotoxicity in HEK293 cells - 16 hour (AID 1224888); further: nearly all actives have a fitted effect of over 35% in size
In short: as §1

[18] = qHTS RealTime-Glo MT Cell Viability Assay in HepG2 cells - 0 hour (AID 1224889); further: nearly all actives have a fitted effect of over 50% in size; further: potency means the concentration at half of the fitted maximal effect
In short: as §5

[19] = A CellTox Green Cytotoxicity Assay to monitor cytotoxicity in HepG2 cells - 8 hour (AID 1224890); further: nearly all actives have a fitted effect of over 45% in size
In short: as §4

[20] = A CellTox Green Cytotoxicity Assay to monitor cytotoxicity in HepG2 cells - 32 hour (AID 1224883); further: nearly all actives have a fitted effect of over 50% in size
In short: as §4
On the % scale 0 is the no-effect control and ±100 the full control effect.

CN1CC(=O)N/C1=N/C(=O)Nc1cccc(Cl)c1
inactive: Potency [1] | Potency [2] | outcome [3] | max response [4] -14.4% | outcome [5] | outcome [6] | Potency [7] | outcome [8] | Potency [9] | Potency [10] | outcome [11] | Potency [12] | outcome [13] | outcome [14] | Potency [15] | Potency [16] | outcome [17] | Potency [18] | outcome [19]

CC(C)(C#N)Nc1nc(Cl)nc(NC2CC2)n1
inactive: Potency [1] | Potency [2] | outcome [3] | max response [4] 1.79% | outcome [5] | outcome [6] | Potency [7] | outcome [8] | Potency [9] | Potency [10] | outcome [11] | Potency [12] | Potency [20] | outcome [14] | Potency [15] | Potency [16] | outcome [17] | Potency [18]

CCCc1ncc(C[n+]2ccccc2C)c(N)n1
inactive: Potency [1] | Potency [2] | outcome [3] | max response [4] 6.68% | outcome [5] | outcome [6] | Potency [7] | outcome [8] | Potency [9] | Potency [10] | outcome [11] | Potency [12] | outcome [13] | outcome [14] | Potency [15] | Potency [16] | outcome [17] | outcome [19]

CC(=O)OCC(=O)[C@@]1(O)[C@H](C)C[C@H]2[C@@H]3CCC4=CC(=O)C=C[C@]4(C)[C@@]3(F)[C@@H](O)C[C@@]21C
active: Potency [18] 9.52 µM
inactive: Potency [1] | Potency [2] | outcome [3] | max response [4] 5.93% | outcome [5] | outcome [6] | Potency [7] | outcome [8] | Potency [9] | Potency [10] | outcome [11] | Potency [12] | outcome [13] | outcome [14] | Potency [15] | Potency [16] | outcome [17]

CC(C)(C)c1ccc(-c2ccc(C(C)(C)C)cc2)cc1
inactive: Potency [1] | Potency [2] | outcome [3] | max response [4] -2.15% | outcome [5] | outcome [6] | Potency [7] | outcome [8] | Potency [9] | Potency [10] | outcome [11] | Potency [12] | Potency [20] | outcome [14] | Potency [15] | Potency [16] | outcome [17] | Potency [18] | outcome [19]

O=C(CO)[C@@H](O)[C@H](O)[C@H](O)CO
inactive: Potency [1] | Potency [2] | outcome [3] | max response [4] 1.94% | outcome [5] | outcome [6] | Potency [7] | outcome [8] | Potency [9] | Potency [10] | outcome [11] | Potency [12] | outcome [13] | outcome [14] | Potency [15] | Potency [16] | outcome [17] | Potency [18] | outcome [19]

O=C(c1ccccc1)C1(O)CCCCC1
inactive: Potency [1] | Potency [2] | outcome [3] | max response [4] -2.37% | outcome [5] | outcome [6] | Potency [7] | outcome [8] | Potency [9] | Potency [10] | Potency [12] | Potency [20] | outcome [14] | Potency [15] | Potency [16] | outcome [17] | outcome [19]

CCOc1c(N2CCOCC2)cnn(C)c1=O
inactive: Potency [1] | Potency [2] | outcome [3] | max response [4] 3.38% | outcome [5] | outcome [6] | Potency [7] | outcome [8] | Potency [9] | Potency [10] | outcome [11] | Potency [12] | outcome [13] | outcome [14] | Potency [15] | Potency [16] | outcome [17]

C=CC(C)(CCC=C(C)C)OC(=O)CC (stereo not given)
inactive: Potency [1] | Potency [2] | outcome [3] | max response [4] -1.4% | outcome [5] | outcome [6] | Potency [7] | outcome [8] | Potency [9] | Potency [10] | outcome [11] | Potency [12] | outcome [13] | outcome [14] | Potency [15] | Potency [16] | outcome [17] | Potency [18] | outcome [19]

CC(COc1ccccc1)NN (stereo not given)
inactive: Potency [1] | Potency [2] | outcome [3] | max response [4] 2.34% | outcome [5] | outcome [6] | Potency [7] | outcome [8] | Potency [9] | Potency [10] | outcome [11] | Potency [12] | outcome [13] | outcome [14] | Potency [15] | Potency [16] | outcome [17] | Potency [18] | outcome [19]

CCN(Cc1ccccc1)c1ccccc1
inactive: outcome [3] | outcome [5] | outcome [6] | Potency [7] | outcome [8] | Potency [9] | Potency [10] | Potency [12] | Potency [20] | outcome [13] | outcome [14] | Potency [16] | outcome [17]
active: Potency [1] 43.1 µM | Potency [2] 19.3 µM | Potency [4] 21.6 µM | Potency [15] 21.6 µM

c1ccc2sc(SN3CCOCC3)nc2c1
inactive: Potency [1] | Potency [2] | outcome [3] | max response [4] 4.29% | outcome [5] | outcome [6] | Potency [7] | outcome [8] | Potency [9] | Potency [10] | outcome [11] | Potency [12] | outcome [13] | outcome [14] | Potency [15] | Potency [16] | outcome [17] | Potency [18]

COc1ccc2cc1Oc1cc3c(cc1OC)CC[N+](C)(C)[C@H]3Cc1ccc(cc1)Oc1c(OC)c(OC)cc3c1[C@@H](C2)[N+](C)(C)CC3
active: Potency [7] 21.3 µM
inactive: Potency [1] | Potency [2] | outcome [3] | max response [4] -3.12% | outcome [5] | outcome [6] | outcome [8] | Potency [9] | Potency [10] | outcome [11] | Potency [12] | outcome [13] | outcome [14] | Potency [15] | Potency [16] | outcome [17] | Potency [18] | outcome [19]

Nc1ccn([C@@H]2O[C@H](CO)[C@@H](O)[C@@H]2O)c(=O)n1
inactive: Potency [1] | Potency [2] | outcome [3] | max response [4] 6.05% | outcome [5] | outcome [6] | Potency [7] | outcome [8] | Potency [9] | Potency [10] | outcome [11] | Potency [12] | outcome [13] | outcome [14] | Potency [15] | Potency [16] | outcome [17] | outcome [19]
